Source: the supplement of paper PMC10849652
The full data set covers some 8,800 targets. This sample favours those with a hit. About 0.5% of all pairs of compound and target were hits.

Experiments:
Test in all cases: log2 fold change, soluble protein after heating vs DMSO (PISA); higher = thermal stabilisation; K562 lysate, 10 uM; active = over 0.2 and 3.5 SD of the protein, either way, in both replicates (recomputed)
alvocidib = compound: CN1CC[C@H](c2c(O)cc(O)c3c(=O)cc(-c4ccccc4Cl)oc23)[C@H](O)C1 [alvocidib]
Outline: (§1)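 Values give the log-two fold change in thermal stability against solvent controls, from duplicates. Crude K562 extract at 1 mg/mL protein, made by dounce homogenisation in PBS pH 7.4 with 1 mM MgCl2, was treated with 10 μM compound for 30 min. After 3 min heating across 48°C-58°C, aliquots were pooled, adjusted to 0.5% NP-40 at 4°C and centrifuged at 21,000xg for 90 min. The supernatant was measured by TMTpro 16plex LC-MS/MS with channel sums equalised.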

Tubastatin A = compound: CN1CCc2c(c3ccccc3n2Cc2ccc(C(=O)NO)cc2)C1 [Tubastatin A]
Outline: as §1

[1] = compound: CNC(=O)C1=CC=CC=C1NC2=NC(=NC=C2Cl)NC3=C(C=C(C=C3)N4CCOCC4)OC
Outline: as §1

defactinib = compound: CNC(=O)c1ccc(Nc2ncc(C(F)(F)F)c(NCc3nccnc3N(C)S(C)(=O)=O)n2)cc1 [defactinib]
Outline: as §1

[2] = compound: CNc1nc(-c2ccc3c(N)n[nH]c3c2)cc(N2C[C@@H](C(=O)NC3CCCCC3)CC[C@H]2C)n1
Outline: as §1

encorafenib = compound: COC(=O)N[C@@H](C)CNc1nccc(-c2cn(C(C)C)nc2-c2cc(Cl)cc(NS(C)(=O)=O)c2F)n1 [encorafenib]
Outline: as §1

[3] = compound: COC(=O)[C@H](CCSC)NC(=O)C1=C(C=C(C=C1)NC[C@H](CS)N)C2=CC=CC=C2
Outline: as §1

alisertib = compound: COc1cc(Nc2ncc3c(n2)-c2ccc(Cl)cc2C(c2c(F)cccc2OC)=NC3)ccc1C(=O)O [alisertib]
Outline: as §1

[4] = compound: COc1cc2nc(-c3cc(F)ccc3O)nc(N[C@@H]3CNC[C@H]3C(C)(C)O)c2cc1OC
Outline: as §1

gefitinib = compound: COc1cc2ncnc(Nc3ccc(F)c(Cl)c3)c2cc1OCCCN1CCOCC1 [gefitinib]
Outline: as §1

lapatinib = compound: CS(=O)(=O)CCNCc1ccc(-c2ccc3ncnc(Nc4ccc(OCc5cccc(F)c5)c(Cl)c4)c3c2)o1 [lapatinib]
Outline: as §1

pictilisib = compound: CS(=O)(=O)N1CCN(Cc2cc3nc(-c4cccc5[nH]ncc45)nc(N4CCOCC4)c3s2)CC1 [pictilisib]
Outline: as §1

crizotinib = compound: C[C@@H](Oc1cc(-c2cnn(C3CCNCC3)c2)cnc1N)c1c(Cl)ccc(F)c1Cl [crizotinib]
Outline: as §1

[5] = compound: C[C@H](C1=CC=C(C=C1)C(=O)NC2=C3C=CNC3=NC=C2)N
Outline: as §1

duvelisib = compound: C[C@H](Nc1ncnc2nc[nH]c12)c1cc2cccc(Cl)c2c(=O)n1-c1ccccc1 [duvelisib]
Outline: as §1

gandotinib = compound: Cc1cc(Nc2cc(CN3CCOCC3)c3nc(C)c(Cc4ccc(Cl)cc4F)n3n2)n[nH]1 [gandotinib]
Outline: as §1

tozasertib = compound: Cc1cc(Nc2cc(N3CCN(C)CC3)nc(Sc3ccc(NC(=O)C4CC4)cc3)n2)n[nH]1 [tozasertib]
Outline: as §1

doramapimod = compound: Cc1ccc(-n2nc(C(C)(C)C)cc2NC(=O)Nc2ccc(OCCN3CCOCC3)c3ccccc23)cc1 [doramapimod]
Outline: as §1

bafetinib = compound: Cc1ccc(NC(=O)c2ccc(CN3CC[C@H](N(C)C)C3)c(C(F)(F)F)c2)cc1Nc1nccc(-c2cncnc2)n1 [bafetinib]
Outline: as §1

[6] = compound: Cc1cccc(CC(=O)N2CCc3c2ccc(-c2cn(C)c4ncnc(N)c24)c3F)n1
Outline: as §1

Measured: log2 fold change

SEC61G (UniProt P60059)
Chain of UniProt P60059 (P60059 whole entry, looked up): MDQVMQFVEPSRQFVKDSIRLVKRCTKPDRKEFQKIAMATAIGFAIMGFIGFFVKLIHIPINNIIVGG
active: gandotinib 0.46
inactive: alvocidib -0.107 | Tubastatin A 0.063 | [1] 0.09 | defactinib 0.045 | [2] 0.137 | encorafenib -0.02 | [3] 0.067 | alisertib 0.053 | [4] 0.009 | gefitinib 0.036 | lapatinib -0.094 | pictilisib 0.139 | crizotinib 0.209 | [5] -0.331 | duvelisib 0.105 | tozasertib -0.168 | doramapimod 0.098 | bafetinib -0.192 | [6] 0.338

RAI14 isoform 2 (UniProt Q9P0K7)
Chain of UniProt Q9P0K7 (Q9P0K7 whole entry, looked up): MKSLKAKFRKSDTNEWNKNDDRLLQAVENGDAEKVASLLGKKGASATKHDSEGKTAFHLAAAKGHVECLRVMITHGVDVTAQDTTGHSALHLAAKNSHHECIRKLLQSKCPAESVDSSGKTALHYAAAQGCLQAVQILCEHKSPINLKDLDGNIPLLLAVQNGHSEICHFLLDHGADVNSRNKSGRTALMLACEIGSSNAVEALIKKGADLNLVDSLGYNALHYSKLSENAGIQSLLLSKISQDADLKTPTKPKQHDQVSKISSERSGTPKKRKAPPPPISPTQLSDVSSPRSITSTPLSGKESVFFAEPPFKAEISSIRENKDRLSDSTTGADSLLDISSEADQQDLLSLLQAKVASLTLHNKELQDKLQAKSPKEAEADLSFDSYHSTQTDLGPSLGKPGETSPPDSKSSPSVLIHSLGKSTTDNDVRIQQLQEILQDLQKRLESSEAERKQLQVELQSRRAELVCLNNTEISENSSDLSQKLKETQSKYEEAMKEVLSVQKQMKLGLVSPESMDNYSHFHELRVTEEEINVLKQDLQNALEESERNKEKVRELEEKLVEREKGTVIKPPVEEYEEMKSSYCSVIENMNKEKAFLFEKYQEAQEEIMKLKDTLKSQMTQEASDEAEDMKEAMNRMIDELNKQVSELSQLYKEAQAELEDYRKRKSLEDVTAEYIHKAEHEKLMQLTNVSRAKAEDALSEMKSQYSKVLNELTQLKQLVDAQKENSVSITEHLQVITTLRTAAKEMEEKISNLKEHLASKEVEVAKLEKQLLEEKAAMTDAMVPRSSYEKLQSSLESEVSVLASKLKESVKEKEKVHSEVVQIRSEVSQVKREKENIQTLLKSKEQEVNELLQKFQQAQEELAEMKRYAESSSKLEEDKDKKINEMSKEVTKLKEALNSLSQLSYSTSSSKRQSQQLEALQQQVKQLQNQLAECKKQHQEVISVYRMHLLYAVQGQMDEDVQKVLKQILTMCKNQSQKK
inactive: alvocidib 0.019 | Tubastatin A -0.08 | [1] 0.003 | defactinib 0.031 | [2] 0.077 | encorafenib 0.012 | [3] 0.083 | alisertib -0.018 | [4] 0 | gefitinib 0.029 | lapatinib -0.026 | pictilisib -0.007 | crizotinib -0.014 | [5] 0 | duvelisib -0.025 | gandotinib -0.051 | tozasertib 0.009 | doramapimod 0 | bafetinib -0.029 | [6] 0.002

REEP6 (UniProt Q96HR9)
Chain of UniProt Q96HR9 (Q96HR9 whole entry, looked up): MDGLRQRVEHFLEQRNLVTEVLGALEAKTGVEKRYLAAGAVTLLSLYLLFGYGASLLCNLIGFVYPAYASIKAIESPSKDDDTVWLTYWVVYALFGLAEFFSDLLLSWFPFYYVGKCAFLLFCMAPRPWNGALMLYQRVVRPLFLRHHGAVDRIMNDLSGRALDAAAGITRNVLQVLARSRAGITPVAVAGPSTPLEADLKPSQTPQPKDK
inactive: alvocidib -0.089 | Tubastatin A 0.045 | [1] 0.02 | defactinib 0.056 | [2] -0.013 | encorafenib 0.076 | [3] -0.025 | alisertib 0.032 | [4] -0.036 | gefitinib -0.175 | lapatinib 0.066 | pictilisib 0.047 | crizotinib -0.04 | [5] -0.269 | duvelisib -0.006 | gandotinib 0.056 | tozasertib 0.097 | doramapimod 0.052 | bafetinib -0.031 | [6] 0.078

SEC16A isoform 5 (UniProt O15027)
inactive: alvocidib -0.005 | Tubastatin A -0.09 | [1] 0.011 | defactinib -0.014 | [2] -0.002 | encorafenib 0.011 | [3] 0.01 | alisertib -0.001 | [4] 0.013 | gefitinib 0.014 | lapatinib -0.019 | pictilisib -0.044 | crizotinib 0.018 | [5] -0.039 | duvelisib -0.013 | gandotinib -0.014 | tozasertib -0.001 | doramapimod -0.002 | bafetinib 0.031 | [6] 0.029

RAC2 (UniProt P15153)
inactive: alvocidib 0.047 | Tubastatin A -0.086 | [1] 0.082 | defactinib 0.007 | [2] 0.06 | encorafenib -0.022 | [3] -0.001 | alisertib 0.051 | [4] 0.056 | gefitinib 0.016 | lapatinib -0.057 | pictilisib 0.016 | crizotinib -0.018 | [5] -0.05 | duvelisib -0.026 | gandotinib -0.025 | tozasertib -0.062 | doramapimod -0.014 | bafetinib -0.042 | [6] 0.031

RPLP0P6 (UniProt Q8NHW5)
inactive: alvocidib -0.018 | Tubastatin A 0.015 | [1] -0.001 | defactinib -0.014 | [2] 0.023 | encorafenib 0.001 | [3] 0.018 | alisertib 0.004 | [4] 0.023 | gefitinib -0.019 | lapatinib 0.003 | pictilisib 0.033 | crizotinib -0.013 | [5] 0.014 | duvelisib 0.016 | gandotinib -0.013 | tozasertib -0.005 | doramapimod 0.001 | [6] 0.034
active: bafetinib 0.274

RPAP1 (UniProt Q9BWH6)
Chain of UniProt Q9BWH6 (Q9BWH6 whole entry, looked up): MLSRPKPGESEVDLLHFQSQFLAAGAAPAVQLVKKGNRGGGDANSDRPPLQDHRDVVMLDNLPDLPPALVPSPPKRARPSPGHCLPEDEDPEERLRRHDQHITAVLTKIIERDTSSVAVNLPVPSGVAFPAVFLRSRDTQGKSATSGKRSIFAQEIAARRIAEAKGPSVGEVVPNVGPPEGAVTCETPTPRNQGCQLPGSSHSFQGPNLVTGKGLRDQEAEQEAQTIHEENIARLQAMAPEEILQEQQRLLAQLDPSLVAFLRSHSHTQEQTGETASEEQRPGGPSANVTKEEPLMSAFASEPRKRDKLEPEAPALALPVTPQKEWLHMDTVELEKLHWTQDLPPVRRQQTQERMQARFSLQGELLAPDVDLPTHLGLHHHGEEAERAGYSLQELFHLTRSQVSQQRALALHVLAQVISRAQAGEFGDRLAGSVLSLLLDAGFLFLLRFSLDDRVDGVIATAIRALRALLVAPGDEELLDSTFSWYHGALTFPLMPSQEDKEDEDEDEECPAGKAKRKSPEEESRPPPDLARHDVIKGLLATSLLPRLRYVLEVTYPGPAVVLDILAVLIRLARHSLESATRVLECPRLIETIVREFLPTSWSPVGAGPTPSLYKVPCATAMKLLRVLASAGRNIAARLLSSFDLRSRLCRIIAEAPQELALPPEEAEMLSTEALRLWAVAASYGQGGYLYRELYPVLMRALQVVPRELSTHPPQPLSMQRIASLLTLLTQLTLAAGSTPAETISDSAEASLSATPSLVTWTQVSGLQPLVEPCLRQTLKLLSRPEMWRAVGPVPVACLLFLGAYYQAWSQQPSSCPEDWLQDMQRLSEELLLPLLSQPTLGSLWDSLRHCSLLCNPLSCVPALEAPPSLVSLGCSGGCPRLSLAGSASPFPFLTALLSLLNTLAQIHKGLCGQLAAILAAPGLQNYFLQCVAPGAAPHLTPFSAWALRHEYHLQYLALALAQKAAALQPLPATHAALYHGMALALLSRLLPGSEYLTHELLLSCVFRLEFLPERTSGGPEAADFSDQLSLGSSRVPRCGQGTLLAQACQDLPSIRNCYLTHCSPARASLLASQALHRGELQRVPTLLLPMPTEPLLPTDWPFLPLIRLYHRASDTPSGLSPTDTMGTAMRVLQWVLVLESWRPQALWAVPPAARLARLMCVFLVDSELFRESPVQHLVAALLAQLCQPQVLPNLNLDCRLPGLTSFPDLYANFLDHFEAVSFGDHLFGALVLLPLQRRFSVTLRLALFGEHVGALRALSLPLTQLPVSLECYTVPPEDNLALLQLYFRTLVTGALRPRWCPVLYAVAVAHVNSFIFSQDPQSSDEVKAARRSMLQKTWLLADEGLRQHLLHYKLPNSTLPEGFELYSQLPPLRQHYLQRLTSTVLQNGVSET
inactive: alvocidib -0.001 | Tubastatin A -0.077 | [1] 0.016 | defactinib -0.006 | [2] 0.007 | encorafenib 0.019 | [3] -0.069 | alisertib 0.013 | [4] 0.027 | gefitinib -0.007 | lapatinib -0.012 | pictilisib -0.027 | crizotinib -0.026 | [5] -0.026 | duvelisib 0.021 | gandotinib -0.002 | tozasertib 0.018 | doramapimod 0.001 | bafetinib -0.041 | [6] 0

RRM1 (UniProt P23921)
inactive: alvocidib -0.004 | Tubastatin A -0.098 | [1] -0.007 | defactinib 0.022 | [2] -0.03 | encorafenib 0.005 | [3] 0.098 | alisertib 0.007 | [4] 0.007 | gefitinib -0.006 | lapatinib 0.003 | pictilisib 0.01 | crizotinib -0.025 | [5] -0.004 | duvelisib -0.052 | gandotinib -0.028 | tozasertib -0.036 | doramapimod -0.017 | bafetinib -0.018 | [6] 0.001

REL isoform 2 (UniProt Q04864)
active: [5] 0.32
inactive: alvocidib 0.061 | Tubastatin A -0.126 | [1] 0.003 | defactinib 0.023 | [2] -0.056 | encorafenib 0.012 | [3] 0.029 | alisertib -0.003 | [4] -0.019 | gefitinib 0.029 | lapatinib 0.014 | pictilisib 0.005 | crizotinib -0.025 | duvelisib 0.001 | gandotinib 0.074 | tozasertib 0.052 | doramapimod 0.023 | bafetinib -0.04 | [6] -0.072

RARS (UniProt P54136)
inactive: alvocidib 0.032 | Tubastatin A -0.1 | [1] -0.006 | defactinib 0.024 | [2] -0.035 | encorafenib -0.001 | [3] 0.128 | alisertib 0.026 | [4] -0.009 | gefitinib -0.023 | lapatinib 0.003 | pictilisib 0.019 | crizotinib -0.047 | [5] 0.039 | duvelisib -0.018 | gandotinib -0.078 | tozasertib 0.019 | doramapimod 0.042 | bafetinib -0.029 | [6] 0.041

SERINC3 (UniProt Q13530)
Chain of UniProt Q13530 (Q13530 whole entry, looked up): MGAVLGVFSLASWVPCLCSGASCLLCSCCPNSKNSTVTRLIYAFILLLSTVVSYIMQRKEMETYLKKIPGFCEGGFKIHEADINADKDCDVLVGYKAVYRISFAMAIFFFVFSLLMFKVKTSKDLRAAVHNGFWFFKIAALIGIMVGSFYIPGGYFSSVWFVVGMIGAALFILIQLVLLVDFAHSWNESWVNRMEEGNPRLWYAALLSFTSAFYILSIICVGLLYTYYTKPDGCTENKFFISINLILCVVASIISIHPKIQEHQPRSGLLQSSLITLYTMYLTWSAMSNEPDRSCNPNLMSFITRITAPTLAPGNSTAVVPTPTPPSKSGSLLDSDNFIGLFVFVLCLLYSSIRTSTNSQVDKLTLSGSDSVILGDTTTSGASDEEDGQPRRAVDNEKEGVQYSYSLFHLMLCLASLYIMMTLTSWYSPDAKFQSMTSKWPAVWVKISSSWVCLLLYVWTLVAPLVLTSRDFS
active: [5] -0.38
inactive: alvocidib -0.074 | Tubastatin A -0.008 | [1] 0.057 | defactinib -0.091 | [2] 0.065 | encorafenib 0.023 | [3] -0.109 | alisertib -0.047 | [4] 0.055 | gefitinib 0.014 | lapatinib -0.052 | pictilisib -0.028 | crizotinib -0.07 | duvelisib -0.001 | gandotinib 0.16 | tozasertib -0.012 | doramapimod 0.03 | bafetinib -0.014 | [6] 0.075

RANBP6 (UniProt O60518)
Chain of UniProt O60518 (O60518 whole entry, looked up): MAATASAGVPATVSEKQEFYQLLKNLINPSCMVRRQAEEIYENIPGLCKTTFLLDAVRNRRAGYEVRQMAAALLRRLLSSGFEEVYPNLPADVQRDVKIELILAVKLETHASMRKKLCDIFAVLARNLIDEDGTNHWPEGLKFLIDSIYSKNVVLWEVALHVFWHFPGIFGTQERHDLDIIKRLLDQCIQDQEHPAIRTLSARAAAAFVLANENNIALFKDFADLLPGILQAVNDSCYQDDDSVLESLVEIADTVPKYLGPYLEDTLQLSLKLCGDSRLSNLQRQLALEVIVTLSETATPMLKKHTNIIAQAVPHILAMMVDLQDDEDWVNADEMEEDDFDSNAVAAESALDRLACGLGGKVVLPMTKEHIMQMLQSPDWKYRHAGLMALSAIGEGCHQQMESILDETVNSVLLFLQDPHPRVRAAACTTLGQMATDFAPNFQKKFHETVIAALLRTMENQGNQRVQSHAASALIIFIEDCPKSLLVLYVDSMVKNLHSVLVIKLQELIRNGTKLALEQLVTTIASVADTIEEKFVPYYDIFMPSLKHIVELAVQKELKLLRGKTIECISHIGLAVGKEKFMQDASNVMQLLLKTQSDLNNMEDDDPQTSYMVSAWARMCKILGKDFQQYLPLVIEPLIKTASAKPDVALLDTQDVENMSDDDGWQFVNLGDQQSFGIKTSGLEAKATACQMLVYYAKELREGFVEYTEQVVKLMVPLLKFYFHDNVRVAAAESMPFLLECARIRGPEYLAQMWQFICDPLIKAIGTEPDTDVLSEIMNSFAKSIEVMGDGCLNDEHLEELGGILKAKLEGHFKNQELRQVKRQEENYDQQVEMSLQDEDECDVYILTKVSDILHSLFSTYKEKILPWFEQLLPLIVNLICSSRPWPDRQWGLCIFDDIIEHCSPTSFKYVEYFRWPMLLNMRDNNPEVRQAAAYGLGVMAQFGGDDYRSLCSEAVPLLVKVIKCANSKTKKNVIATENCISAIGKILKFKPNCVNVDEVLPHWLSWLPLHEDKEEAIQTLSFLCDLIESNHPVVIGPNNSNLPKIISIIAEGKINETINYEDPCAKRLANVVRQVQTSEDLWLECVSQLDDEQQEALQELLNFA
inactive: alvocidib -0.033 | Tubastatin A -0.07 | [1] 0.008 | defactinib 0.047 | [2] 0.014 | encorafenib -0.027 | [3] 0.057 | alisertib 0.063 | [4] 0.046 | gefitinib 0.008 | lapatinib -0.007 | pictilisib -0.005 | crizotinib -0.125 | [5] -0.067 | duvelisib 0.019 | gandotinib -0.01 | tozasertib 0.012 | doramapimod 0.039 | bafetinib 0.016 | [6] 0.148

RBM23 isoform 2 (UniProt Q86U06)
Chain of UniProt Q86U06 (Q86U06 whole entry, looked up): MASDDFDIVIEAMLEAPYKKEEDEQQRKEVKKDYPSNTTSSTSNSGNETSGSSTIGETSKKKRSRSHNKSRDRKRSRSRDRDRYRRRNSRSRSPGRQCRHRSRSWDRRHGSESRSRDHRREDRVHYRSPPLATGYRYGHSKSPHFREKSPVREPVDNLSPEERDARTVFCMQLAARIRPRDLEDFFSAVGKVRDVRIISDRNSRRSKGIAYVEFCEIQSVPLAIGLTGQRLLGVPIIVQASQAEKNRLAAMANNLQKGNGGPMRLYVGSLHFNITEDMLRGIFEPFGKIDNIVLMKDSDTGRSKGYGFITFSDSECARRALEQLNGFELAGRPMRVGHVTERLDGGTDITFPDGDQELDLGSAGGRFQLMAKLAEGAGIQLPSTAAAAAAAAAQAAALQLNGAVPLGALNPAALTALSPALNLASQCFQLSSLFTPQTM
active: doramapimod 0.489
inactive: alvocidib -0.056 | Tubastatin A -0.084 | [1] 0.133 | defactinib -0.037 | [2] 0.181 | encorafenib 0.335 | [3] -0.003 | alisertib 0.11 | [4] 0.137 | gefitinib 0.057 | lapatinib 0.056 | pictilisib -0.053 | crizotinib -0.076 | [5] 0.044 | duvelisib -0.008 | gandotinib 0.272 | tozasertib 0.053 | bafetinib -0.114 | [6] 0.083

RBMX (UniProt P38159)
inactive: alvocidib -0.003 | Tubastatin A -0.03 | [1] -0.042 | defactinib 0.023 | [2] -0.022 | encorafenib 0.021 | [3] -0.068 | alisertib 0.002 | [4] 0.013 | gefitinib 0.023 | lapatinib 0.002 | pictilisib 0.012 | crizotinib 0.022 | [5] 0.011 | duvelisib 0.033 | gandotinib -0.003 | tozasertib 0.013 | doramapimod 0.008 | bafetinib 0.068 | [6] 0.022

RFC2 (UniProt P35250)
inactive: alvocidib -0.025 | Tubastatin A -0.21 | [1] -0.012 | defactinib 0.023 | [2] -0.055 | encorafenib 0.042 | [3] 0.113 | alisertib 0.014 | [4] 0.005 | gefitinib 0.007 | lapatinib -0.004 | pictilisib 0.015 | crizotinib -0.046 | [5] -0.025 | duvelisib 0.025 | gandotinib -0.007 | tozasertib 0.005 | doramapimod 0.042 | bafetinib -0.074 | [6] 0.041

RFC5 (UniProt P40937)
Chain of UniProt P40937 (P40937 whole entry, looked up): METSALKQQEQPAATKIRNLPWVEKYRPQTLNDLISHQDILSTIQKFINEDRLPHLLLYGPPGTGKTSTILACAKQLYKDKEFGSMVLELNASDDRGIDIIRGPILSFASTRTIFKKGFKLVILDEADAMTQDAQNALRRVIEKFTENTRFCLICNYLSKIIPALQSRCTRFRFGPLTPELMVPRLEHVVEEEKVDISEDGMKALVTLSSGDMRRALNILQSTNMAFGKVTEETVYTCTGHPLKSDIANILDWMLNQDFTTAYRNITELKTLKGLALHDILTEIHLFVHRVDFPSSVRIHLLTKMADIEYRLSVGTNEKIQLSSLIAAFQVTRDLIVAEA
inactive: alvocidib 0.004 | Tubastatin A -0.203 | [1] 0.003 | defactinib 0.008 | [2] -0.004 | encorafenib 0.051 | [3] 0.148 | alisertib -0.006 | [4] -0.003 | gefitinib 0 | lapatinib 0.007 | pictilisib -0.058 | crizotinib -0.056 | [5] -0.047 | duvelisib 0.016 | gandotinib -0.068 | tozasertib 0.018 | doramapimod 0.026 | bafetinib -0.039 | [6] 0.018
